Activity calls are given as the source filed them. Unless noted, how the calls were made is not given here.
How the values were obtained:
[1] = anti-His antibody binders, primary screen, artefact control for SMM control protein annotation, biochemical, small-molecule microarray, 635 nm fluorescence (AID 1128); settings: anti-His Alexa647 antibody binding, higher = more signal;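 further: score merges feature fluorescence with signal-to-noise for each printed compound spot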
[2] = test system: Human papillomavirus type 1a E7 protein (residues 1-88); assay: HPV1a E7 small-molecule binders, primary screen, biochemical, small-molecule microarray, residues 1-88, 635 nm (AID 1129); settings: small-molecule microarray binding, fluorescence 635 nm; higher = more signal
[3] = target: Focal adhesion kinase 1 (Homo sapiens) (UniProt Q05397); assay: small-molecule microarray binders of FAK, primary screen, biochemical, 635/667 nm fluorescence, BSA, DTT (AID 1130); settings: PTK2 binding, 635 nm fluorescence, higher = more signal;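 further: composite of spot emission at 667 nm and signal to noise over triplicate slides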
Chain of Focal adhesion kinase 1 (Homo sapiens) (Q05397 whole entry, looked up): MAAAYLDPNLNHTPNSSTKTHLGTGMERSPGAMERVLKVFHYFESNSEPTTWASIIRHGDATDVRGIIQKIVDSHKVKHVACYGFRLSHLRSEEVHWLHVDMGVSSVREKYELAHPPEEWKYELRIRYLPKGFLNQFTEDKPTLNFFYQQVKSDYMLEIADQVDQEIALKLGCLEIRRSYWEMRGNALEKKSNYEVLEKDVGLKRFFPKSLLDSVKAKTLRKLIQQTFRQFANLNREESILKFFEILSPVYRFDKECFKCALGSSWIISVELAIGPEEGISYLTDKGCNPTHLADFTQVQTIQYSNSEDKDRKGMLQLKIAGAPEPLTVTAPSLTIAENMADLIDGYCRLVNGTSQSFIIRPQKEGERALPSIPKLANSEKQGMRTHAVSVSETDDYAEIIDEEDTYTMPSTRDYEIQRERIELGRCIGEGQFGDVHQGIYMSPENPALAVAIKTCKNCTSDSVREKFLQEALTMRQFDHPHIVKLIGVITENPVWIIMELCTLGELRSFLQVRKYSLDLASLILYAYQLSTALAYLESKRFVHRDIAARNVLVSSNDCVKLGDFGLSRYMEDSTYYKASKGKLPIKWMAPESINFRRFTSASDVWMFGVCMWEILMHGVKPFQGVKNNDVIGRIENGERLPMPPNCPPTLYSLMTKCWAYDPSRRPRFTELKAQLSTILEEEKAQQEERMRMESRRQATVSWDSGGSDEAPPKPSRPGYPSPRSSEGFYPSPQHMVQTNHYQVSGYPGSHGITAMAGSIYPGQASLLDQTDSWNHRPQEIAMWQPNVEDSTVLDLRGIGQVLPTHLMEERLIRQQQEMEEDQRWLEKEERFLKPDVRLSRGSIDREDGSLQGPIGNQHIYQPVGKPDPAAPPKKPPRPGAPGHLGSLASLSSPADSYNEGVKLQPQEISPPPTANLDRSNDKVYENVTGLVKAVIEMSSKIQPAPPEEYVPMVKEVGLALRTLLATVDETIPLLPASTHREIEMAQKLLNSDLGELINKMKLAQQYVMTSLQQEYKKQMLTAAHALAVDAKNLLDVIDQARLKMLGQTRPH

[4] = test system: Fibrinogen (Alexa647-labelled); assay: fibrinogen binders on compound microarrays, profiling panel, artefact control for SMM control-protein annotation, biochemical, small-molecule microarray, 635/667 nm fluorescence (AID 1131); settings: fibrinogen-A647 binding fluorescence, higher = more signal;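 further: z-score merges 667 nm fluorescence with per-spot signal-to-noise over triplicate slides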
[5] = target: Follistatin (Homo sapiens) (UniProt P19883); assay: follistatin binders on small-molecule microarrays, primary screen, biochemical, small-molecule microarray, 635/667 nm fluorescence (AID 1132); settings: FST binding, 635 nm fluorescence, higher = more signal
Chain of Follistatin (Homo sapiens) (P19883 whole entry, looked up): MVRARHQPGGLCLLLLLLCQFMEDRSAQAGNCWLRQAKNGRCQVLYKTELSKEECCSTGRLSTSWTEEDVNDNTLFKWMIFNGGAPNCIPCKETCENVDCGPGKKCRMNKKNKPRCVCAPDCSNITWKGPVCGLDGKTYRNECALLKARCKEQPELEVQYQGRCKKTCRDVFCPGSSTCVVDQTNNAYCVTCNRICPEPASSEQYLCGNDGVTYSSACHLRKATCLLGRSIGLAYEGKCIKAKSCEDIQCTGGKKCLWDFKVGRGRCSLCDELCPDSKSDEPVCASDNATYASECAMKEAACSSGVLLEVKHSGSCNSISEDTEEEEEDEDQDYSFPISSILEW

[6] = target: Fibroblast growth factor 2 (Homo sapiens) (UniProt P09038); assay: FGF2 binders on small-molecule microarrays, primary screen, biochemical, small-molecule microarray, 635/667 nm fluorescence (AID 1133); settings: small-molecule microarray binding, FGF2, fluorescence 635/667; higher = more signal
Chain of Fibroblast growth factor 2 (Homo sapiens) (P09038 whole entry, looked up): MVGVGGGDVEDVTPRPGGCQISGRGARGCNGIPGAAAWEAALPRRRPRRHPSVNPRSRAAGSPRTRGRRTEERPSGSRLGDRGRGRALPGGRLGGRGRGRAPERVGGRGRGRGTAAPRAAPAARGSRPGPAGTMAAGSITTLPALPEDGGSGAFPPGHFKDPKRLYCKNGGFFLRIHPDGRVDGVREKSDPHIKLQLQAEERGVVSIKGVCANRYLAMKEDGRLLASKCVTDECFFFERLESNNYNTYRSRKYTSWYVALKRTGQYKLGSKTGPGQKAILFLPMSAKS

[7] = mitochondrial membrane potential change in A549 cells, profiling panel, cell-based, JC-1 fluorescence, basal, 24 h, 100 nL (AID 1138); settings: higher = more signal;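 further: A549 lung adenocarcinoma cells under basal conditions with no added stimulus; test concentration not given here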
Lefty1 = Lefty1 binders on small-molecule microarrays, primary screen, biochemical, small-molecule microarray, 635/667 nm fluorescence (AID 1139); settings: small-molecule microarray binding, fluorescence 635/667; higher = more signal
[8] = test system: wheat germ agglutinin (Triticum aestivum), Alexa647-labelled; assay: wheat germ agglutinin binders on compound microarrays, profiling panel, artefact control for SMM control-protein annotation, biochemical, small-molecule microarray, 635/667 nm fluorescence (AID 1140); settings: WGA-A647 binding, 635 nm fluorescence, higher = more signal;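 further: score merges 667 nm feature emission with signal to noise over triplicate slides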
[9] = target: Luciferin 4-monooxygenase (Photinus pyralis) (UniProt P08659); assay: firefly luciferase enzyme inhibitors, primary screen, biochemical, luminescence, purified enzyme, 2006 set (AID 1141); settings: SteadyGlo luminescence, 30 min, higher = more signal, called active from +8 up or from −8 down;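 further: cell-free assay with purified firefly luciferase at 100 ng per well in PBS; test concentration not given here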
Chain of Luciferin 4-monooxygenase (Photinus pyralis) (P08659 whole entry, looked up): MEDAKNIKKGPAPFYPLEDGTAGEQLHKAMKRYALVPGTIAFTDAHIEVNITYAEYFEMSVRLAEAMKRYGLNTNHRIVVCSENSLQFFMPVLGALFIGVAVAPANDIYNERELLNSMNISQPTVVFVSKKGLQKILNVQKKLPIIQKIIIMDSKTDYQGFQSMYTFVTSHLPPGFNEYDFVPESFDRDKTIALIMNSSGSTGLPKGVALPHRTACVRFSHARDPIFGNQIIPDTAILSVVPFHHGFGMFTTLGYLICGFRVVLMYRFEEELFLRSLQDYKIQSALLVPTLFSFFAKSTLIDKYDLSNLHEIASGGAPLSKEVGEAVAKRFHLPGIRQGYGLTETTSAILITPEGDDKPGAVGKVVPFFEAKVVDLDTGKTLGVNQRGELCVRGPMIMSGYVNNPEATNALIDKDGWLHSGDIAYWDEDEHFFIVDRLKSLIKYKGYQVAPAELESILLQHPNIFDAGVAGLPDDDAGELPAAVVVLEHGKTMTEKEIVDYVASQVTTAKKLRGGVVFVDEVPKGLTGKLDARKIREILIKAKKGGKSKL

[10] = test system: Wnt5a (protein binding on small-molecule microarray); assay: Wnt5a binders on small-molecule microarray, primary screen, biophysical, 635/667 nm fluorescence (AID 1142); settings: 635 nm fluorescence, higher = more signal;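 further: fluorescence read at 667 nm with signal to noise per printed feature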
[11] = cell viability in Huh7 cells, primary screen, cytotoxicity control for HCV replication inhibitor project, CellTiter-Glo luminescence, basal, 48 h (AID 1143); settings: Huh7 HCV replicon, higher = more signal, called active from +8 up or from −8 down;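 further: Huh7 hepatoma cells carrying a hepatitis C replication reporter with no stimulus; test concentration not given here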
[12] = P. aeruginosa biofilm formation inhibitors, primary screen, PAO1 strain, BacTiter-Glo luminescence, LB-PBS (AID 1144); settings: 12 h, higher = more signal
[13] = CREB reporter modulators without forskolin, primary screen, cell-based, PC12, CRE-LacZ reporter, unstimulated (AID 1145); settings: no forskolin, luminescence, 4.5 h, higher = more signal, called active from +8 up or from −8 down
[14] = CREB reporter modulators under forskolin, primary screen, cell-based, PC12, CRE-LacZ reporter, forskolin-stimulated (AID 1146); settings: luminescence, 4.5 h, higher = more signal, called active from +8 up or from −8 down;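 further: PC12 cells with 6xCRE LacZ reporter stimulated by forskolin 10 µM; beta-galactosidase reporter signal reflecting CREB driven transcription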
[15] = target: Streptavidin (Streptomyces avidinii) (UniProt P22629); assay: streptavidin binders on small-molecule microarray, primary screen, artefact control for SMM compound annotation, biophysical, 635/667 nm fluorescence (AID 1147); settings: streptavidin binding, higher = more signal;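 further: signal reflects streptavidin binding to arrayed compounds as a control protein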
Chain of Streptavidin (Streptomyces avidinii) (P22629 whole entry, looked up): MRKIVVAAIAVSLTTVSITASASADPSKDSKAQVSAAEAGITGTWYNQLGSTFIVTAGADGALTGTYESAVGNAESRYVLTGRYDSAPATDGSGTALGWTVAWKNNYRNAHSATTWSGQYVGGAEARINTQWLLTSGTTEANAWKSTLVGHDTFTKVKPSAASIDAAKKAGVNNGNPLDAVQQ

[16] = small-molecule binders of probe aInhba, primary screen, biochemical, small-molecule microarray, 635/667 nm fluorescence (AID 1148); settings: higher = more signal;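 further: score merges 667nm spot fluorescence with signal-to-noise for antibody binding to printed compounds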
Torsin-1A (Homo sapiens) [17] = target: Torsin-1A (Homo sapiens) (UniProt O14656); assay: torsin A binders from cell lysate, primary screen, small-molecule microarray, wild-type, 635/667 nm (AID 1149); settings: COS7 hTOR1A-WT lysate, 635 nm fluorescence, higher = more signal
Chain of Torsin-1A (Homo sapiens) (O14656 whole entry, looked up): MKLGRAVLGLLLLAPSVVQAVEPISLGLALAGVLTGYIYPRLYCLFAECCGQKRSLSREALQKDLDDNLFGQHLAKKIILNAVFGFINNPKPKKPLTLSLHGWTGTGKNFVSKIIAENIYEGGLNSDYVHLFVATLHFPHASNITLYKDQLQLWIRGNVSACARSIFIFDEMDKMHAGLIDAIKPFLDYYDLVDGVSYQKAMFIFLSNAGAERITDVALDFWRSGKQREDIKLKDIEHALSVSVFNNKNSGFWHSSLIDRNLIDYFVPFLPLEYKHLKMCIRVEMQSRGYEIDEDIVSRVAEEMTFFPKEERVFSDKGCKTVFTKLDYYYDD

Torsin-1A (Homo sapiens) [18] = target: Torsin-1A (Homo sapiens) (UniProt O14656); assay: small-molecule binders of mutant TOR1A in lysate, primary screen, cell lysate, small-molecule microarray, COS7 lysate, 635/667 nm fluorescence (AID 1150); settings: COS7 hTOR1A mutant lysate, 635 nm fluorescence, higher = more signal;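 further: score pools 667 nm emission and signal to noise measuring lysate protein binding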
[19] = test system: Sonic hedgehog protein (Shh); assay: small-molecule binders of Shh protein, primary screen, biochemical, small-molecule microarray, 635/667 nm fluorescence (AID 1151); settings: small-molecule microarray binding, 635 nm fluorescence; higher = more signal;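 further: Shh protein binding to compounds spotted on small-molecule microarray slides; score combines spot fluorescence intensity with signal-to-noise across triplicate slides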

**Q.** What does the source list for `CC=CC(O)C1C=CC2C(=O)N(C)C(=O)C2N1NC(=O)OC(C)(C)C` (stereo not given)?
**A.** composite z-score [1]: 0.831; composite z-score [2]: 0.347; composite z-score [3]: -0.116; composite z-score [4]: 0.516; composite z-score [5]: 0.767; composite z-score [6]: 0.812; z-score [7]: -0.559; composite z-score (Lefty1): 0.0938; composite z-score [8]: 0.838; z-score [9]: -0.645 (inactive); composite z-score [10]: 0.155; z-score [11]: 0.477 (inactive); z-score [12]: 0.433 (inactive); z-score [13]: 1.01 (inactive); z-score [14]: 0.742 (inactive); composite z-score [15]: 0.32; composite z-score [16]: 0.038; composite z-score (Torsin-1A (Homo sapiens) [17]): 0.831; composite z-score (Torsin-1A (Homo sapiens) [18]): 0.229; composite z-score [19]: 0.0729

**Q.** For `COCCCN1C(=O)[C@@]2(Cc3ccccc31)c1ccccc1C(=O)N(Cc1ccccc1OC)[C@H]2c1ccc(CO)cc1`, which composite z-score [1] is on record?
**A.** -1.44

**Q.** What about the composite z-score [2] of the same molecule?
**A.** -0.717

**Q.** And the composite z-score [3]?
**A.** -0.725

**Q.** What about the composite z-score [4] of the same molecule?
**A.** 0.0715

**Q.** What about the composite z-score [5] of the same molecule?
**A.** -1.07

**Q.** And the composite z-score [6]?
**A.** -0.665

**Q.** What about the z-score [7] of the same molecule?
**A.** 0.0581

**Q.** And the composite z-score (Lefty1)?
**A.** -0.566

**Q.** And the composite z-score [8]?
**A.** -0.0303

**Q.** What about the z-score [9] of the same molecule?
**A.** -0.522 (inactive)

**Q.** What about the composite z-score [10] of the same molecule?
**A.** -0.0515

**Q.** What about the z-score [11] of the same molecule?
**A.** 0.532 (inactive)

**Q.** And the z-score [12]?
**A.** 0.53 (inactive)

**Q.** What about the z-score [13] of the same molecule?
**A.** 0.0279 (inactive)

**Q.** And the z-score [14]?
**A.** 1.2 (inactive)

**Q.** What about the composite z-score [15] of the same molecule?
**A.** -0.111

**Q.** And the composite z-score [16]?
**A.** -0.108

**Q.** And the composite z-score (Torsin-1A (Homo sapiens) [17])?
**A.** -0.596

**Q.** What about the composite z-score (Torsin-1A (Homo sapiens) [18]) of the same molecule?
**A.** -0.274

**Q.** And the composite z-score [19]?
**A.** 0.0923

**Q.** What does the source list for `C=CCNC(=O)[C@H]1[C@@H]2C(=O)O[C@@H](c3ccccc3)[C@@H](c3ccccc3)N2[C@@H](c2ccc(O)cc2)[C@]12C(=O)Nc1ccc(C#CC3=CCCCC3)cc12`?
**A.** composite z-score [1]: 1.3; composite z-score [2]: 1.02; composite z-score [3]: 0.0897; composite z-score [4]: 0.531; composite z-score [5]: 0.886; composite z-score [6]: 0.355; z-score [7]: 0.88; composite z-score (Lefty1): 0.916; composite z-score [8]: 0.622; z-score [9]: 0.0736 (inactive); composite z-score [10]: 0.121; z-score [11]: -3.15 (inactive); z-score [12]: -0.0901 (inactive); z-score [13]: -0.671 (inactive); z-score [14]: 0.21 (inactive); composite z-score [15]: 1.18; composite z-score [16]: 0.616; composite z-score (Torsin-1A (Homo sapiens) [17]): 1.75; composite z-score (Torsin-1A (Homo sapiens) [18]): 0.462; composite z-score [19]: 2

**Q.** With `C[C@H]1NC(=O)C([C@@H](C)OCc2ccccc2)NC(=O)[C@@]23C(=O)N[C@@H](Cc4ccccc4)C2[C@H](C)[C@@]2(C)O[C@H]2C3/C=C/C/C=C\CNC1=O` (stereo not given in full) as the molecule, how does the composite z-score [1] read?
**A.** 0.296

**Q.** And the composite z-score [2]?
**A.** -0.728

**Q.** What about the composite z-score [3] of the same molecule?
**A.** -0.235

**Q.** And the composite z-score [4]?
**A.** -0.394

**Q.** And the composite z-score [5]?
**A.** 0.425

**Q.** What about the composite z-score [6] of the same molecule?
**A.** 0.545

**Q.** And the z-score [7]?
**A.** 0.919

**Q.** What about the composite z-score (Lefty1) of the same molecule?
**A.** 0.459

**Q.** And the composite z-score [8]?
**A.** -0.682

**Q.** What about the z-score [9] of the same molecule?
**A.** -1.02 (inactive)

**Q.** And the composite z-score [10]?
**A.** 0.0077

**Q.** And the z-score [11]?
**A.** -1.16 (inactive)

**Q.** And the z-score [12]?
**A.** 1.3 (inactive)

**Q.** And the z-score [13]?
**A.** 4.12 (inactive)

**Q.** What about the z-score [14] of the same molecule?
**A.** -0.836 (inactive)

**Q.** And the composite z-score [15]?
**A.** -0.556

**Q.** What about the composite z-score [16] of the same molecule?
**A.** -0.179

**Q.** And the composite z-score (Torsin-1A (Homo sapiens) [17])?
**A.** 0.378

**Q.** And the composite z-score (Torsin-1A (Homo sapiens) [18])?
**A.** 0.352

**Q.** What about the composite z-score [19] of the same molecule?
**A.** 0.551

**Q.** Which results are given for `C=CCC(OC(C)=O)[C@@H]1[C@@H](N(Cc2ccc(-c3cccc(C(F)(F)F)c3)o2)C(=O)c2cccc3ccccc23)c2cc(OCCCO)ccc2N1C(=O)c1ccc2ccccc2c1` (stereo not given in full)?
**A.** composite z-score [1]: 0.272; composite z-score [2]: -0.582; composite z-score [3]: -0.118; composite z-score [4]: -0.425; composite z-score [5]: 0.839; composite z-score [6]: 0.101; z-score [7]: -0.251; composite z-score (Lefty1): 0.429; composite z-score [8]: 0.0578; z-score [9]: 1.05 (inactive); composite z-score [10]: -0.12; z-score [11]: -1.6 (inactive); z-score [12]: -0.924 (inactive); z-score [13]: -0.71 (inactive); z-score [14]: 0.942 (inactive); composite z-score [15]: -0.332; composite z-score [16]: -0.118; composite z-score (Torsin-1A (Homo sapiens) [17]): -0.0205; composite z-score (Torsin-1A (Homo sapiens) [18]): -0.0418; composite z-score [19]: 1.23

**Q.** What does the source list for `CC(c1ccccc1)C(O)C1C=CC2C(=O)N(c3ccccc3)C(=O)C2N1Nc1ccc(C#N)cc1` (stereo not given)?
**A.** composite z-score [1]: 2.19; composite z-score [2]: 1.22; composite z-score [3]: 0.648; composite z-score [4]: 0.993; composite z-score [5]: 1.12; composite z-score [6]: 0.329; z-score [7]: 1.03; composite z-score (Lefty1): 1.12; composite z-score [8]: 0.772; z-score [9]: -0.424 (inactive); composite z-score [10]: 0.644; z-score [11]: -0.661 (inactive); z-score [12]: -1.26 (inactive); z-score [13]: -0.136 (inactive); z-score [14]: 0.721 (inactive); composite z-score [15]: 0.17; composite z-score [16]: 0.179; composite z-score (Torsin-1A (Homo sapiens) [17]): 0.618; composite z-score (Torsin-1A (Homo sapiens) [18]): 0.739; composite z-score [19]: 1.18

From PubChem BioAssay
